Data as given in ChEMBL document CHEMBL1961873, “Compounds: GSK PKIS; Assays: Nanosyn kinase panel” (2012).

How the values were obtained:
[1] = molecular target: High affinity nerve growth factor receptor (Homo sapiens) (UniProt P04629); conditions: at 1 µM;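 also: each value is the mean percent inhibition of TRKA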
[2] = molecular target: BDNF/NT-3 growth factors receptor (Homo sapiens) (UniProt Q16620); conditions: at 0.1 µM
[3] = molecular target: BDNF/NT-3 growth factors receptor (Homo sapiens) (UniProt Q16620); conditions: at 1 µM
[4] = molecular target: NT-3 growth factor receptor (Homo sapiens) (UniProt Q16288); conditions: at 0.1 µM
NT-3 growth factor receptor (Homo sapiens), sequence (Q16288 32-839 limits assumed): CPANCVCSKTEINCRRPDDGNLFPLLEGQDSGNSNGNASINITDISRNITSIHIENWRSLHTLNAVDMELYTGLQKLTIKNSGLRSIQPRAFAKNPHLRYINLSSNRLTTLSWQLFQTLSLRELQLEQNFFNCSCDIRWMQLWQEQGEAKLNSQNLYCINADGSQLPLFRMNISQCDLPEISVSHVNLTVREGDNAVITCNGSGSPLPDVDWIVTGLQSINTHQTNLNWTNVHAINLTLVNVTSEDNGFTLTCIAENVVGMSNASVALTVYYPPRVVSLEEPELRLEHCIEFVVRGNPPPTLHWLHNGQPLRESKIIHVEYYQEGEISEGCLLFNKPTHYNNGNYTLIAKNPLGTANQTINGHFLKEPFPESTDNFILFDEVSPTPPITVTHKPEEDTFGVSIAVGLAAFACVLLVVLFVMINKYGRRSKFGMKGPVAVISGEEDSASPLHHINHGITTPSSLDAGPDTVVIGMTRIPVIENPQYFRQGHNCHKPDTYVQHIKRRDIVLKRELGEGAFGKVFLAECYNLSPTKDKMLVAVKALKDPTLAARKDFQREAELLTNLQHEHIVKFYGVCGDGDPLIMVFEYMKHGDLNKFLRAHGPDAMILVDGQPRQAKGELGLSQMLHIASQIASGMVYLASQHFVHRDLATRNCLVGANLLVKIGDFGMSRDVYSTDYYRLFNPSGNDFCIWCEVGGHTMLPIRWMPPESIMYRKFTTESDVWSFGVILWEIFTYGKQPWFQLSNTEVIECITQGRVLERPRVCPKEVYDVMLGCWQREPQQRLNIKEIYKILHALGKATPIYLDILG

[5] = molecular target: NT-3 growth factor receptor (Homo sapiens) (UniProt Q16288); conditions: at 1 µM
[6] = molecular target: T1, Tyrosine-protein kinase TXK (Homo sapiens) (UniProt P42681); conditions: at 0.1 µM
T1 sequence (whole entry): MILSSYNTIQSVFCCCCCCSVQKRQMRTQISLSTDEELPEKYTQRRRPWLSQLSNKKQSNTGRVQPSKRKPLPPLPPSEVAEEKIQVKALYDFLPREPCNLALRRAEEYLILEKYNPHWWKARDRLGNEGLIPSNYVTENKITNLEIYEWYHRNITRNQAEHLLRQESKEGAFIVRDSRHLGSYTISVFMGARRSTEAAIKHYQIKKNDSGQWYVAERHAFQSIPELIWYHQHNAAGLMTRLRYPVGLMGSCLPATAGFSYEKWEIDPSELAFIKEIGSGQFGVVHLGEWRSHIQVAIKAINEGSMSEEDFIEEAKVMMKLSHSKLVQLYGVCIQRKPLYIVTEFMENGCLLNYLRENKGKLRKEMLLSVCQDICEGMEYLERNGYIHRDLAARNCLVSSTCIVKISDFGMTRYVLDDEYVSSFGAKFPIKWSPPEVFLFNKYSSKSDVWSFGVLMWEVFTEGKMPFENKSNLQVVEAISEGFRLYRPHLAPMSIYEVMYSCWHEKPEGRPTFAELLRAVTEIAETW

[7] = molecular target: T1, Tyrosine-protein kinase TXK (Homo sapiens); conditions: at 1 µM
[8] = molecular target: Non-receptor tyrosine-protein kinase TYK2 (Homo sapiens) (UniProt P29597); conditions: at 0.1 µM;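 also: each value is a mean of the inhibition readings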
[9] = molecular target: T2, Dual specificity protein kinase TTK (Homo sapiens) (UniProt P33981); conditions: at 1 µM;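 also: reported figures are mean TTK inhibition at 1 µM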
T2 sequence (whole entry): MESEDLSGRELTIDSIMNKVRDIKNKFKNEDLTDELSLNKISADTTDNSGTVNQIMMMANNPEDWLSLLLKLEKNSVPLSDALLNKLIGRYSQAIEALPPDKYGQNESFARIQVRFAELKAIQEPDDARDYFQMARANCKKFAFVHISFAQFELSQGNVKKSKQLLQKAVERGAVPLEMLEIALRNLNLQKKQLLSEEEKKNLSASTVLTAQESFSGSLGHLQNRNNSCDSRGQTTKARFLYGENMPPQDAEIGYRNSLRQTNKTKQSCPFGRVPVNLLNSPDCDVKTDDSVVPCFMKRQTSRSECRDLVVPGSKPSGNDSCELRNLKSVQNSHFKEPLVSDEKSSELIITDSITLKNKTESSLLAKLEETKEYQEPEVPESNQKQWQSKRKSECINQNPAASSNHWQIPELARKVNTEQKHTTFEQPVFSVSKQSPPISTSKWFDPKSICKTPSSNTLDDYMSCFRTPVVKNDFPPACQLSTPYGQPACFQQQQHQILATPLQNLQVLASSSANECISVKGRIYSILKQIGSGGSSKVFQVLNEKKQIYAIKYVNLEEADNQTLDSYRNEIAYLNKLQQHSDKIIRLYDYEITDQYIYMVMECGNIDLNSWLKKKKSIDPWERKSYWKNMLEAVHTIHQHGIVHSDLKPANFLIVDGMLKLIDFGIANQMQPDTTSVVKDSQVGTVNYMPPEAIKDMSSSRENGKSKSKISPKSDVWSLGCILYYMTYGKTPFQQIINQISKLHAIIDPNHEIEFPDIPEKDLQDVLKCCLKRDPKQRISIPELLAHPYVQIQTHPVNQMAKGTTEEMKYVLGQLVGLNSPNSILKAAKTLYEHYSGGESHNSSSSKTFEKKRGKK

[10] = molecular target: T3, Aurora kinase A (Homo sapiens) (UniProt O14965); conditions: at 0.1 µM
T3 sequence (whole entry): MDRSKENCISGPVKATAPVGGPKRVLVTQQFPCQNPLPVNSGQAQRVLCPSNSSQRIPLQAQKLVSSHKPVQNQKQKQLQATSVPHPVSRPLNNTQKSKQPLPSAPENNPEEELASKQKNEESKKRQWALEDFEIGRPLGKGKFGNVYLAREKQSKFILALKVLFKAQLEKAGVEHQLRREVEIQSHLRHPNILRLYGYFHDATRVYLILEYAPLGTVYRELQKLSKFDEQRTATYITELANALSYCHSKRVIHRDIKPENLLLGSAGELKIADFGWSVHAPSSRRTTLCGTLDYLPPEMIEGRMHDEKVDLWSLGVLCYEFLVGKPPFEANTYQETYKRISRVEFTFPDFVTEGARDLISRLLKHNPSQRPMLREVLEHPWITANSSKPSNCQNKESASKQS

[11] = molecular target: T3, Aurora kinase A (Homo sapiens); conditions: at 1 µM
[12] = molecular target: Aurora kinase B (Homo sapiens) (UniProt Q96GD4); conditions: at 0.1 µM
Aurora kinase B (Homo sapiens), sequence (Q96GD4 whole entry): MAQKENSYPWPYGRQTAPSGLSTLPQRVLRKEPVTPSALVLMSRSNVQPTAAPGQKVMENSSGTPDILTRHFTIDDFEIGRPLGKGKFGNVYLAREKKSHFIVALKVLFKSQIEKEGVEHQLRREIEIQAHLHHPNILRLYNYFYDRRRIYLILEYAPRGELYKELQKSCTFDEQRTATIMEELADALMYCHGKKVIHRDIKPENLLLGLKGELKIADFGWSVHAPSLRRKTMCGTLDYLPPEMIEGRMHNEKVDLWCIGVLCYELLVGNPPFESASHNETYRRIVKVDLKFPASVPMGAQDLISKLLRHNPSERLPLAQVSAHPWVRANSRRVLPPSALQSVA

[13] = molecular target: Aurora kinase B (Homo sapiens) (UniProt Q96GD4); conditions: at 1 µM
[14] = molecular target: T4, Aurora kinase C (Homo sapiens) (UniProt Q9UQB9); conditions: at 0.1 µM
T4 sequence (whole entry): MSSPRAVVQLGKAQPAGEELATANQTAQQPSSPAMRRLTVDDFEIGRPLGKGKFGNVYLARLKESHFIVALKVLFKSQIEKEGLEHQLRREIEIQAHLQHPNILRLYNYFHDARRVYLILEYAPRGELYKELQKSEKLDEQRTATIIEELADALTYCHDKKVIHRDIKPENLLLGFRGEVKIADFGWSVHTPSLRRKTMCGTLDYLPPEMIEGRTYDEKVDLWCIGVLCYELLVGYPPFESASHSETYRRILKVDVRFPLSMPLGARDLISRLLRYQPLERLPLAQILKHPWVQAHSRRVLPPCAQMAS

[15] = molecular target: T4, Aurora kinase C (Homo sapiens); conditions: at 1 µM
[16] = molecular target: Serine/threonine-protein kinase 10 (Homo sapiens) (UniProt O94804); conditions: at 0.1 µM
Serine/threonine-protein kinase 10 (Homo sapiens), sequence (O94804 whole entry, looked up): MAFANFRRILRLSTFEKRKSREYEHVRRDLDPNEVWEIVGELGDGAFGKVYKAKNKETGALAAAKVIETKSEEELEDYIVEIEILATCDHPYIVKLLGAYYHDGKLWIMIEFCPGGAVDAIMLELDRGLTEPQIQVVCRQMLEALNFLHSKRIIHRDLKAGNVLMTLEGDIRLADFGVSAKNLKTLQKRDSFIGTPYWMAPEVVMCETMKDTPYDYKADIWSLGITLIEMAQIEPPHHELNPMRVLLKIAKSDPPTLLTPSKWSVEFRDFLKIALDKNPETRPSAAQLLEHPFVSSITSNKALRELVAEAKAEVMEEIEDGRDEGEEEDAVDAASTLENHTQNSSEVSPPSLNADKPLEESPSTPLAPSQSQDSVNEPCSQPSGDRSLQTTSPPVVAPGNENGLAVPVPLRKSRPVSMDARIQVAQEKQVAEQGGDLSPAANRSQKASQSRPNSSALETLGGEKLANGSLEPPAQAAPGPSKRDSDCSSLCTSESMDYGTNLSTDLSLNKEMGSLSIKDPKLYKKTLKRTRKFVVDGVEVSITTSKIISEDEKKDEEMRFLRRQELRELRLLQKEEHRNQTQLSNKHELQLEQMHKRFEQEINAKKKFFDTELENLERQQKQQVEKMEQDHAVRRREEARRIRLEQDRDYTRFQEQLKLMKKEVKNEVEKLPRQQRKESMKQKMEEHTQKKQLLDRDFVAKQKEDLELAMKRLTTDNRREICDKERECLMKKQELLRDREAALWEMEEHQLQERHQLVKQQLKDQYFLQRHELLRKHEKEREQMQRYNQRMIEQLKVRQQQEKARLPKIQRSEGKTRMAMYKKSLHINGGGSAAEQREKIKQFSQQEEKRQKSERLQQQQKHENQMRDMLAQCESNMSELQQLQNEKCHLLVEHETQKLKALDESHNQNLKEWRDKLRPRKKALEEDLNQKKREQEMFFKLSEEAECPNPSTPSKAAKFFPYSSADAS

[17] = molecular target: Serine/threonine-protein kinase 10 (Homo sapiens) (UniProt O94804); conditions: at 1 µM
[18] = molecular target: T5, Mitogen-activated protein kinase kinase kinase kinase 2 (Homo sapiens) (UniProt Q12851); conditions: at 0.1 µM
T5 sequence (whole entry): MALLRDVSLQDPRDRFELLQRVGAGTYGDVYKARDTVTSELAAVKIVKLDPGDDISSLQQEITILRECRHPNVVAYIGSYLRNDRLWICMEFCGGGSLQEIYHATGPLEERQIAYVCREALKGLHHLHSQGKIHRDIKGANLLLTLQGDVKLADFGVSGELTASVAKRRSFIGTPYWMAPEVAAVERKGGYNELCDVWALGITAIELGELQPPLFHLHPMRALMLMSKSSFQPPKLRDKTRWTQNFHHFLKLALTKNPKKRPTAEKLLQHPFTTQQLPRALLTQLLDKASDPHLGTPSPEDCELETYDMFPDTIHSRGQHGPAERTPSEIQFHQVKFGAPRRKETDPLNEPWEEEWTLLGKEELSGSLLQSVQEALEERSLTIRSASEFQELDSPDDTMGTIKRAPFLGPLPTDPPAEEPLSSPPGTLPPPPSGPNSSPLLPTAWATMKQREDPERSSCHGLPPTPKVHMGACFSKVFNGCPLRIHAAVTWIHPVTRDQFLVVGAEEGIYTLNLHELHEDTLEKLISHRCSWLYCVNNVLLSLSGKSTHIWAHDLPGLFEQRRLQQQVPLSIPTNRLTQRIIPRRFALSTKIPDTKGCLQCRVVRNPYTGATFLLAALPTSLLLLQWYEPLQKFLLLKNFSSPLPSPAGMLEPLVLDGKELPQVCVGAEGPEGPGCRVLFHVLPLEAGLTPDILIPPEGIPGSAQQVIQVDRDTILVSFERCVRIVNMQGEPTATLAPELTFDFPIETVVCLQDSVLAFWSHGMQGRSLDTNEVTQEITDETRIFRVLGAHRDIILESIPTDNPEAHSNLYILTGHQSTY

[19] = molecular target: T5, Mitogen-activated protein kinase kinase kinase kinase 2 (Homo sapiens); conditions: at 1 µM
[20] = molecular target: Mitogen-activated protein kinase kinase kinase kinase 4 (Homo sapiens) (UniProt O95819); conditions: at 0.1 µM
Mitogen-activated protein kinase kinase kinase kinase 4 (Homo sapiens), sequence (O95819 2-1239 limits assumed): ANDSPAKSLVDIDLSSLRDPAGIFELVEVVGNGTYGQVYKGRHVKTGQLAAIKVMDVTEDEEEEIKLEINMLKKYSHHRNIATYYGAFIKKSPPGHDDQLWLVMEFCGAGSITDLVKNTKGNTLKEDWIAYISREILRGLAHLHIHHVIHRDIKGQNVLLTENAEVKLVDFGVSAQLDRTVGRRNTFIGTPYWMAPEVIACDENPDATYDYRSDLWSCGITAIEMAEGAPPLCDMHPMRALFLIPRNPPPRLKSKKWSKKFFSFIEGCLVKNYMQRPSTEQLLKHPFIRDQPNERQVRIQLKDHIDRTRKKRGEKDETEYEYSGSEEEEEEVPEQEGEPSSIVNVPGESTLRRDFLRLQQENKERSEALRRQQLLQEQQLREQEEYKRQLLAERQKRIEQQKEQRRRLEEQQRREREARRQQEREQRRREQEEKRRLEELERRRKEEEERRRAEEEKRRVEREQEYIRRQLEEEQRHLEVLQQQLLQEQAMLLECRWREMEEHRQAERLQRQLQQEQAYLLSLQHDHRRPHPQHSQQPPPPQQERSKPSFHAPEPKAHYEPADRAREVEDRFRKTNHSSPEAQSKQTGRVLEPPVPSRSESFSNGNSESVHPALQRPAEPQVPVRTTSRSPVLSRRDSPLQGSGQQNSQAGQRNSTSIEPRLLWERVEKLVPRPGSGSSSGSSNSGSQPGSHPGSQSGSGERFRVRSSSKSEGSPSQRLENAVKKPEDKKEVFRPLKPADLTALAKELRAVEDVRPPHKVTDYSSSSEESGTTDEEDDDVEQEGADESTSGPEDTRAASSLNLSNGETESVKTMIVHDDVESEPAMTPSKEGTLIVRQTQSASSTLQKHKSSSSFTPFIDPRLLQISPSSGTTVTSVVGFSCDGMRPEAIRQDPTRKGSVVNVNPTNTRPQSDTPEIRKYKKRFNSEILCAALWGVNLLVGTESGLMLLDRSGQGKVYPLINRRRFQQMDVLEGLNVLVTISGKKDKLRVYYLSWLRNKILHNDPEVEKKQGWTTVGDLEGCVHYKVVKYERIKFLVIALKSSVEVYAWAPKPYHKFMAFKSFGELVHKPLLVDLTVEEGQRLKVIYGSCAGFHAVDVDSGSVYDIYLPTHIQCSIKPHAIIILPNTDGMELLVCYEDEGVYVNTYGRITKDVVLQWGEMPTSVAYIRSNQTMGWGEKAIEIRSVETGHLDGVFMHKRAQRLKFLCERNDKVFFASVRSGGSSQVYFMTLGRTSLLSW

BDNF/NT-3 growth factors receptor (Homo sapiens), sequence (Q16620 32-822 limits assumed): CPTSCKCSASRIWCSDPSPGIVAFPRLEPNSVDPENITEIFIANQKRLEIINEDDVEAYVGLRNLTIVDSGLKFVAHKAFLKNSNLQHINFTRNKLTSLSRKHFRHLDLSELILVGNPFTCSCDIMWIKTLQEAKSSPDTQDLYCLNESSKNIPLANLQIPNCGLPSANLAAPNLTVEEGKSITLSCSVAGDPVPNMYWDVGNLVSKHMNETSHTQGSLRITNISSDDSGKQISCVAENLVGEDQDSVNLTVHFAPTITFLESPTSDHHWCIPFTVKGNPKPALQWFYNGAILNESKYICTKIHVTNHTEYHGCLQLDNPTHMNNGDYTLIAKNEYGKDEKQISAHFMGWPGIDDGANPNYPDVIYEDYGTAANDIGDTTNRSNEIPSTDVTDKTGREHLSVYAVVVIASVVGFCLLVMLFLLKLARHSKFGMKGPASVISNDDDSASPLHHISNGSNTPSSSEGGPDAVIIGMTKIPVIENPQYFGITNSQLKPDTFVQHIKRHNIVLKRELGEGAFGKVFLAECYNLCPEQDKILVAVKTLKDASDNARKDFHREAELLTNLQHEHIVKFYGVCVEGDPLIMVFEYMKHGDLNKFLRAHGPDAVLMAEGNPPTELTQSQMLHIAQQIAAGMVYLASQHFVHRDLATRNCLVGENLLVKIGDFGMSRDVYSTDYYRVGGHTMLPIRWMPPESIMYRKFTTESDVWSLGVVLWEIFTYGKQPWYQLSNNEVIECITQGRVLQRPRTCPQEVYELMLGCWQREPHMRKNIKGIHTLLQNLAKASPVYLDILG
High affinity nerve growth factor receptor (Homo sapiens), sequence (P04629 33-796 limits assumed): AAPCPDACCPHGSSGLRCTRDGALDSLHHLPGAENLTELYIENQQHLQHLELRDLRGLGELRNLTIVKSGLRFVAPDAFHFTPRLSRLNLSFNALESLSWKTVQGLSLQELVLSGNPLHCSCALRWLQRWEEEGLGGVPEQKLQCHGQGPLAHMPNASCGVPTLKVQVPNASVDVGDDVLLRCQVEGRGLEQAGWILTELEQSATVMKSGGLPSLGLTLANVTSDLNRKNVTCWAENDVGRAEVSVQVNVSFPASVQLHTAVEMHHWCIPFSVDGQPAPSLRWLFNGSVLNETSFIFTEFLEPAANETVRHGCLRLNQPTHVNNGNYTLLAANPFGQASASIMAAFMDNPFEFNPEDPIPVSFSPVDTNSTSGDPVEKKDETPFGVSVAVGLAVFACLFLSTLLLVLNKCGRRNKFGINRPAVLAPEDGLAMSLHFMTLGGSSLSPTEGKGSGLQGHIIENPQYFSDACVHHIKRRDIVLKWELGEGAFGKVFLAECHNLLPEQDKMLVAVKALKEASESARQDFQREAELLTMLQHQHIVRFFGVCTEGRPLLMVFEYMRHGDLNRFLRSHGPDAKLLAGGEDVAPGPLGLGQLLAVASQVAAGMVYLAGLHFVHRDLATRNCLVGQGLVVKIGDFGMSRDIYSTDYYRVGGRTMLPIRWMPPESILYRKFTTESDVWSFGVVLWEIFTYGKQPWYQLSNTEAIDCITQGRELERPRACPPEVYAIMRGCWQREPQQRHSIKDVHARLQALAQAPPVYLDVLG

| SMILES | inhibition [1] | inhibition [2] | inhibition [3] | inhibition [4] | inhibition [5] | inhibition [6] | inhibition [7] | inhibition [8] | inhibition [9] | inhibition [10] | inhibition [11] | inhibition [12] | inhibition [13] | inhibition [14] | inhibition [15] | inhibition [16] | inhibition [17] | inhibition [18] | inhibition [19] | inhibition [20] |
| --- | --- | --- | --- | --- | --- | --- | --- | --- | --- | --- | --- | --- | --- | --- | --- | --- | --- | --- | --- | --- |
| c1ccc(Nc2ncc(-c3ccccc3)o2)cc1 | 6.98% | 2.68% | 9.78% | 4.23% | 8.89% | 2.01% | 6.4% | -2.68% | 16.1% | 2.24% | 15.2% | 3.84% | 10.3% | 0.81% | 16% | 3.84% | 9.44% | 1.03% | 5.7% | 5.9% |
| NS(=O)(=O)c1ccc(NC=C2C(=O)Nc3ccc4ncsc4c32)cc1 | 68.8% | 31.8% | 80.2% | 35.6% | 84.6% | 4.55% | 17.2% | 11% | 75.5% | 34.6% | 90.4% | 29.9% | 69.6% | 28.4% | 92.2% | 6.33% | 26.9% | 27.2% | 66.5% | 69.4% |
| CC(C)c1ccc(Nc2nccc(-c3cnn4ncccc34)n2)cc1 | 7.94% | 2.01% | 6.18% | 3.36% | 9.1% | 1.69% | 3.04% | -0.82% | 22.2% | 6.2% | 65.8% | 7.65% | 43.1% | 5.11% | 74.6% | 3.13% | 8.29% | 1.97% | 23.4% | 4.8% |
| Cc1cc(Cl)cc2c1NC(=O)C2=NNc1ccc(S(N)(=O)=O)cc1 | 2.26% | 1.15% | 4.46% | 1.2% | 3.59% | 2.77% | 3.71% | -5.56% | 9.15% | 1.75% | 4.36% | 4.55% | 6.64% | 2.52% | -3.99% | 1.5% | 7.34% | 1% | 0.54% | 12.7% |
| Nc1nccc(C#Cc2cncnc2Nc2ccc(OCc3cccc(F)c3)c(Cl)c2)n1 | 9.29% | 3.48% | 11.3% | 2.67% | 9.94% | 3.85% | 8.58% | -3.29% | 14.2% | 1.06% | 15.2% | 5.2% | 13.2% | 3.04% | 10.1% | 5.76% | 11.4% | 1.38% | -0.42% | 6.33% |
| N#Cc1cccc(Nc2nccc(-c3cnn4ncccc34)n2)c1 | 65.7% | 24.3% | 75.3% | 28.2% | 87.5% | 5.32% | 24.4% | -4.17% | 35% | 11.3% | 74.5% | 19.3% | 64% | 18.5% | 96.7% | 5.05% | 15.8% | 11% | 45.8% | 19.3% |
| COc1ccc2ncnc(Nc3ccc(OCc4ccccc4)cc3)c2c1 | 1.61% | 2.59% | 2.63% | -0.03% | 0.85% | 2.73% | 3.98% | -2.4% | 4.18% | 1.97% | 8.54% | 2.34% | 22% | 1.84% | 10.5% | 4.51% | 9.23% | 0.8% | 1.74% | 3.79% |
